Measured values as given in PubChem BioAssay (NCI).
The panel holds about 79,000 compounds, 15% with a hit somewhere; the sample as a whole holds those more often. Activity calls are given as the source filed them. Rule as the data show it: active = growth inhibition above about 70%; inactive = the rest.

Experiments:
[1] = NCI Yeast Anticancer Drug Screen. Data for the mec2-1 strain (AID 157); details: S. cerevisiae mec2-1 strain, active compounds read high
How it was run: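 Cells of the genetically defined mec2-1 yeast strain are incubated with test compound. Inhibition of growth is calculated against vehicle-treated controls.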

[2] = NCI Yeast Anticancer Drug Screen. Data for the sgs1 mgt1 strain (AID 161);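 also: 0% = growth of cultures given vehicle only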; details: S. cerevisiae sgs1 mgt1 strain, active compounds read high
How it was run: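 Mutant yeast exposed to compound; growth scored against vehicle-only wells.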

[3] = NCI Yeast Anticancer Drug Screen. Data for the CLN2oe strain (AID 163);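 also: 0% = growth of vehicle-only control cultures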; details: S. cerevisiae CLN2oe strain, active compounds read high
How it was run: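 Strain altered in cell-cycle control, incubated with compound; growth compared to solvent-treated controls.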

[4] = NCI Yeast Anticancer Drug Screen. Data for the cln2 rad14 strain (AID 165);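 also: 0% = growth equal to vehicle treated cultures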; details: S. cerevisiae cln2 rad14 strain, active compounds read high
How it was run: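 The screen exposed genetically defined yeast (cln2 rad14) to test compounds and scored growth inhibition relative to vehicle-treated controls.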

[5] = NCI Yeast Anticancer Drug Screen. Data for the bub3 strain (AID 167); details: S. cerevisiae bub3 mutant strain, active compounds read high
How it was run: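 Readout: yeast growth inhibition, expressed relative to vehicle-only wells. The test organism is a mutant strain from a panel with lesions in DNA repair or checkpoint genes.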

[6] = NCI Yeast Anticancer Drug Screen. Data for the wt2 strain (AID 169);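 also: 0% = growth of vehicle-treated yeast cultures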; details: S. cerevisiae wt2 strain growth inhibition, active compounds read high
How it was run: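 Steps: yeast strain treated with compound; growth recorded; inhibition calculated relative to cultures given vehicle alone.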

[7] = NCI Yeast Anticancer Drug Screen. Data for the sgs1 strain (AID 173);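 also: 0% = growth of vehicle-only control cultures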; details: S. cerevisiae sgs1 mutant, active compounds read high
How it was run: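 Inhibition of yeast growth served as the measure. The mutant strain was treated with each compound, and growth was normalised to cultures receiving vehicle alone.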

[8] = NCI Yeast Anticancer Drug Screen. Data for the mlh1 rad18 strain (AID 175); details: S. cerevisiae mlh1 rad18 strain growth inhibition, active compounds read high
How it was run: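 Compound-treated yeast growth, normalised to vehicle controls. Strain bears defined DNA repair mutations.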

[9] = NCI Yeast Anticancer Drug Screen. Data for the rad52 strain (AID 147);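 also: 0% = growth of vehicle-treated control cultures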; details: S. cerevisiae rad52 mutant growth inhibition, active compounds read high
How it was run: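 Genetically altered yeast (DNA damage repair defect) treated with compound; inhibition calculated relative to vehicle.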

[10] = NCI Yeast Anticancer Drug Screen. Data for the wt1 strain (AID 149);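 also: 0% = growth of vehicle-treated wt1 cultures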; details: S. cerevisiae wt1 strain (SPY 50644) growth inhibition, active compounds read high
How it was run: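 Growth inhibition read against vehicle controls after compound exposure of the wt1 yeast strain.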

[11] = NCI Yeast Anticancer Drug Screen. Data for the rad50EPP+ strain (AID 151);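 also: 0% = growth of vehicle-treated control cultures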; details: S. cerevisiae rad50 mutant strain, active compounds read high
How it was run: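 Strain rad50EPP+; compound exposure; % growth inhibition vs vehicle.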

[12] = NCI Yeast Anticancer Drug Screen. Data for the rad50 strain (AID 155);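 also: 0% = growth of vehicle-only cultures of the same strain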; details: S. cerevisiae rad50 strain growth inhibition, active compounds read high
How it was run: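 Readout: growth inhibition relative to vehicle-treated cultures. Compound exposure was carried out in a genetically defined yeast strain deficient in DNA damage repair.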

[13] = NCI Yeast Anticancer Drug Screen. Data for the mlh1 strain (AID 171);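 also: 0% = growth of vehicle-treated control cultures of the same strain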; details: S. cerevisiae mlh1 strain growth inhibition, active compounds read high
How it was run: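 Yeast screen: mutant strain plus compound, growth scored against vehicle control wells.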

[14] = NCI Yeast Anticancer Drug Screen. Data for the rad18 strain (AID 177); details: S. cerevisiae rad18 mutant growth inhibition, active compounds read high
How it was run: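 Inhibition values reflect reduced yeast growth compared with vehicle-treated controls, using a strain engineered with a DNA damage repair defect.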

[15] = at 5.0 µM (retest, dose inferred, filed as 0.5)
[16] = at 50.0 µM (retest, dose inferred, filed as 5.0)

Measured: growth inhibition

COc1cc(N(C)C)ccc1/C=C\c1ccnc2ccccc12
inactive: [1]; at 100.0 µM 0% | [2]; [15] 0% | [2]; [16] 64% | [2]; at 50.0 µM -4.05% | [3]; at 1.2 µM -11% | [3]; at 3.7 µM -13% | [3]; at 11.0 µM -18% | [3]; at 33.0 µM -15% | [3]; at 100.0 µM -9% | [4]; [15] -17% | [4]; [16] -13% | [4]; at 50.0 µM -3.5% | [5]; at 1.2 µM -5% | [5]; at 3.7 µM -11% | [5]; [15] -14% | [5]; at 11.0 µM -14% | [5]; at 33.0 µM -10% | [5]; [16] -3% | [5]; at 50.0 µM -5.95% | [5]; at 100.0 µM 4% | [6]; at 1.2 µM -4% | [6]; at 3.7 µM -7% | [6]; at 11.0 µM -4% | [6]; at 33.0 µM 16% | [6]; at 100.0 µM 31% | [7]; at 1.2 µM -4% | [7]; at 3.7 µM -5% | [7]; at 11.0 µM 10% | [7]; at 33.0 µM 36% | [7]; at 100.0 µM 45% | [8]; [15] -8% | [8]; [16] 32% | [8]; at 50.0 µM 2.15%

C/C(=N\NC(=S)NNC(=S)N(C)c1ccccc1)c1ccccn1
inactive: [9]; at 1.2 µM 9% | [9]; at 3.7 µM 40% | [10]; at 1.2 µM -4% | [10]; at 3.7 µM 46% | [11]; at 1.2 µM 11% | [11]; at 3.7 µM 5% | [12]; at 1.2 µM -9% | [12]; at 3.7 µM 37% | [12]; [15] -19% | [1]; at 1.2 µM 18% | [1]; at 3.7 µM 25% | [1]; [15] 10% | [2]; [15] 0% | [3]; at 1.2 µM 17% | [3]; at 3.7 µM 13% | [4]; [15] 29% | [5]; at 1.2 µM -17% | [5]; at 3.7 µM 21% | [6]; at 1.2 µM 9% | [6]; at 3.7 µM 22% | [7]; at 1.2 µM 13% | [7]; at 3.7 µM 64% | [8]; [15] 27%
active: [9]; at 11.0 µM 97% | [9]; at 33.0 µM 98% | [9]; at 100.0 µM 83% | [10]; at 11.0 µM 97% | [10]; at 33.0 µM 98% | [10]; at 100.0 µM 86% | [11]; at 11.0 µM 92% | [11]; at 33.0 µM 98% | [11]; at 100.0 µM 81% | [12]; at 11.0 µM 97% | [12]; at 33.0 µM 97% | [12]; [16] 98% | [12]; at 50.0 µM 87% | [12]; at 100.0 µM 83% | [1]; at 11.0 µM 98% | [1]; at 33.0 µM 99% | [1]; [16] 99% | [1]; at 50.0 µM 90.5% | [1]; at 100.0 µM 82% | [2]; [16] 98% | [2]; at 50.0 µM 88.5% | [3]; at 11.0 µM 97% | [3]; at 33.0 µM 98% | [3]; at 100.0 µM 79% | [4]; [16] 99% | [4]; at 50.0 µM 86.3% | [5]; [15] 82% | [5]; at 11.0 µM 97% | [5]; at 33.0 µM 97% | [5]; [16] 98% | [5]; at 50.0 µM 87.2% | [5]; at 100.0 µM 83% | [6]; at 11.0 µM 97% | [6]; at 33.0 µM 99% | [6]; at 100.0 µM 90% | [7]; at 11.0 µM 98% | [7]; at 33.0 µM 98% | [7]; at 100.0 µM 88% | [8]; [16] 99% | [8]; at 50.0 µM 84.5%

CC1=CC2C(C(C)C)CC1C1C(=O)OC(=O)C21 (centres undefined)
active: [9]; at 100.0 µM 71% | [12]; [16] 83% | [12]; at 50.0 µM 86.7% | [12]; at 100.0 µM 81% | [1]; [16] 86% | [1]; at 50.0 µM 76.5% | [5]; at 50.0 µM 70.8% | [6]; at 100.0 µM 86% | [8]; [16] 77% | [8]; at 50.0 µM 76.4%
inactive: [9]; at 1.2 µM -12% | [9]; at 3.7 µM -14% | [9]; at 11.0 µM -2% | [9]; at 33.0 µM 20% | [10]; at 1.2 µM -5% | [10]; at 3.7 µM 0% | [10]; at 11.0 µM 6% | [10]; at 33.0 µM 13% | [10]; at 100.0 µM 51% | [11]; at 1.2 µM -8% | [11]; at 3.7 µM -20% | [11]; at 11.0 µM 10% | [11]; at 33.0 µM 33% | [11]; at 100.0 µM 49% | [12]; at 1.2 µM -13% | [12]; at 3.7 µM -16% | [12]; [15] -127% | [12]; at 11.0 µM -12% | [12]; at 33.0 µM 24% | [1]; at 1.2 µM -1% | [1]; at 3.7 µM 0% | [1]; [15] -42% | [1]; at 11.0 µM -2% | [1]; at 33.0 µM 2% | [1]; at 100.0 µM 37% | [2]; [15] -60% | [2]; [16] 25% | [2]; at 50.0 µM 13.6% | [3]; at 1.2 µM -7% | [3]; at 3.7 µM -11% | [3]; at 11.0 µM -10% | [3]; at 33.0 µM -9% | [3]; at 100.0 µM 16% | [4]; [15] -53% | [4]; [16] 47% | [4]; at 50.0 µM 13.4% | [5]; at 1.2 µM -6% | [5]; at 3.7 µM -6% | [5]; [15] -71% | [5]; at 11.0 µM -9% | [5]; at 33.0 µM -6% | [5]; [16] 66% | [5]; at 100.0 µM 50% | [6]; at 1.2 µM -8% | [6]; at 3.7 µM -2% | [6]; at 11.0 µM 11% | [6]; at 33.0 µM 36% | [13]; at 1.2 µM -16% | [13]; at 3.7 µM -7% | [13]; at 11.0 µM -6% | [13]; at 33.0 µM 10% | [13]; at 100.0 µM 56% | [8]; [15] -140% | [14]; at 1.2 µM -9% | [14]; at 3.7 µM -6% | [14]; at 11.0 µM -6% | [14]; at 33.0 µM 3% | [14]; at 100.0 µM 69%
